Paper PMC5540273 (PLoS ONE, 2017)

How the values were obtained:
Details in all cases: concentration: 1 μM, replicates: in singlicate; n = 1
PIKFYVE = tested on: PIKFYVE
PIM1 = tested on: PIM1
PIM2 = tested on: PIM2
PIM3 = tested on: PIM3
PIP5K1A = tested on: PIP5K1A
PIP5K1C = tested on: PIP5K1C
PIP5K2B = tested on: PIP5K2B
PIP5K2C = tested on: T1, PIP5K2C
T1 construct: gene PIP4K2C

PKAC-alpha = tested on: T2, PKAC-alpha
T2 construct: gene PRKACA

PKAC-beta = tested on: T3, PKAC-beta
T3 construct: gene PRKACB

PKMYT1 = tested on: PKMYT1
PKN1 = tested on: PKN1
PKN2 = tested on: PKN2
PLK1 = tested on: PLK1
PLK2 = tested on: PLK2
PLK3 = tested on: PLK3
PLK4 = tested on: PLK4
PRKCD = tested on: PRKCD
PRKCE = tested on: PRKCE
PRKCH = tested on: PRKCH
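Further: KINOMEscan kinase panel screen.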

Row | Compound | %Inh (PIKFYVE) | %Inh (PIM1) | %Inh (PIM2) | %Inh (PIM3) | %Inh (PIP5K1A) | %Inh (PIP5K1C) | %Inh (PIP5K2B) | %Inh (PIP5K2C) | %Inh (PKAC-alpha) | %Inh (PKAC-beta) | %Inh (PKMYT1) | %Inh (PKN1) | %Inh (PKN2) | %Inh (PLK1) | %Inh (PLK2) | %Inh (PLK3) | %Inh (PLK4) | %Inh (PRKCD) | %Inh (PRKCE) | %Inh (PRKCH)
1 | O=c1cc(N2CCOCC2)nc2n(Cc3cccc(F)c3)ccn12 [GSK2297430] | 0% | 11% | 0% | 0% | 0% | 21% | 21% | 0% | 12% | 12% | 0% | 20% | 0% | 1% | 0% | 0% | 0% | 2% | 3% | 31%
2 | Nc1nc(-c2ccc3c(N)n[nH]c3c2)cc(N2CCCC2)n1 [GSK2227430] | 0% | 20% | 0% | 0% | 0% | 26% | 0% | 0% | 0% | 0% | 0% | 10% | 0% | 0% | 0% | 0% | 0% | 0% | 0% | 5%
3 | CSc1ccc(-c2cc3ncnc(SCC(=O)O)c3s2)cc1 | 28% | 0% | 0% | 0% | 0% | 0% | 20% | 7% | 0% | 0% | 10% | 8% | 0% | 0% | 0% | 0% | 11% | 17% | 26% | 2%
4 | N#Cc1c(N2CCOCC2)sc(-c2ccn[nH]2)c1-c1ccc(Cl)cc1 | 44% | 18% | 0% | 16% | 0% | 0% | 7% | 0% | 0% | 0% | 10% | 17% | 0% | 24% | 20% | 15% | 19% | 0% | 0% | 2%
5 | Cl.Nc1ncnc2occ(-c3ccc(NC(=O)Nc4cc(C(F)(F)F)ccc4F)cc3)c12 [SB-707548] | 25% | 23% | 0% | 0% | 28% | 57% | 36% | 45% | 9% | 0% | 0% | 0% | 0% | 5% | 98.8% | 98% | 35% | 27% | 10% | 1%
6 | CC(C)Oc1ccc2c(-c3ccnc(Nc4ccc(N5CCN(C)CC5)cc4)n3)cnn2n1 [GW696155] | 92.8% | 37% | 0% | 42% | 14% | 47% | 73% | 87% | 3% | 0% | 0% | 31% | 4% | 25% | 62% | 95.9% | 96.8% | 0% | 28% | 0%
7 | CCc1ccnc(/C=C/c2n[nH]c3cc(Sc4ccccc4C(=O)NC)ccc23)c1 | 0% | 0% | 0% | 0% | 5% | 0% | 27% | 0% | 0% | 0% | 0% | 9% | 0% | 0% | 0% | 0% | 83% | 9% | 12% | 0%
8 | CCn1cnc2c(N)ncnc21 [GW345098] | 0% | 0% | 0% | 0% | 0% | 0% | 0% | 0% | 8% | 14% | 5% | 20% | 0% | 0% | 7% | 18% | 27% | 0% | 18% | 9%
9 | c1ccc(-c2n[nH]cc2-c2ccnc3ccccc23)nc1 [GW271431] | 0% | 8% | 0% | 3% | 0% | 0% | 15% | 4% | 9% | 14% | 3% | 12% | 0% | 0% | 0% | 0% | 0% | 4% | 3% | 9%
10 | CN(C1=C(c2ccccc2)C(=O)NC1=O)c1ccccc1 [SB-334860] | 10% | 19% | 0% | 0% | 8% | 37% | 7% | 10% | 4% | 0% | 8% | 20% | 0% | 3% | 2% | 0% | 21% | 0% | 22% | 6%
